In article PMC9911399, “Two distinct binding modes provide the RNA-binding protein RbFox with extraordinary sequence specificity”:
Residue numbers refer to the chain shown, from its start. Whole data set: some 16,000 sequences, median “ka relative to ugcaugu” near 0.096, cut for the highest 2% near 0.35. The entries come from a sample that favours the highest values as a whole.

T1: RBFOX1 RRM RbFoxmut (Fox-RRM*) (Homo sapiens, UniProt Q9NWB1 109-208, R118D;E147R;N151S;E152T)
T1 sequence: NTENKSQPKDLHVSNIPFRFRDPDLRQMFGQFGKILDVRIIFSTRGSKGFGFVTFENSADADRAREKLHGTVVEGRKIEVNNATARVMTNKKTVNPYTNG

B1: GCAUCAG (DNA:RNA)
RNA: GGGAGACCGGAAUUCAGAUUGUCCGCAUCAGUUAAAUCCCGUCGUAGCCACCA
DNA 1: CAATCTGAATTCCGGTCTCCC
DNA 2: TGGTGGCTACGACGGGATT
B2: GCAUCGC (DNA:RNA)
RNA: B1 RNA with A30G, G31C
DNA 1: CAATCTGAATTCCGGTCTCCC
DNA 2: TGGTGGCTACGACGGGATT
B3: GCACCGG (DNA:RNA)
RNA: B1 RNA with U28C, A30G
DNA 1: CAATCTGAATTCCGGTCTCCC
DNA 2: TGGTGGCTACGACGGGATT
B4: GCAUCAA (DNA:RNA)
RNA: B1 RNA with G31A
DNA 1: CAATCTGAATTCCGGTCTCCC
DNA 2: TGGTGGCTACGACGGGATT
B5: GCAUCGG (DNA:RNA)
RNA: B1 RNA with A30G
DNA 1: CAATCTGAATTCCGGTCTCCC
DNA 2: TGGTGGCTACGACGGGATT
B6: GCACCGC (DNA:RNA)
RNA: B1 RNA with U28C, A30G, G31C
DNA 1: CAATCTGAATTCCGGTCTCCC
DNA 2: TGGTGGCTACGACGGGATT
B7: GAAUCGG (DNA:RNA)
RNA: B1 RNA with C26A, A30G
DNA 1: CAATCTGAATTCCGGTCTCCC
DNA 2: TGGTGGCTACGACGGGATT
B8: GCAAUCG (DNA:RNA)
RNA: B1 RNA with U28A, C29U, A30C
DNA 1: CAATCTGAATTCCGGTCTCCC
DNA 2: TGGTGGCTACGACGGGATT
B9: GCAUCCG (DNA:RNA)
RNA: B1 RNA with A30C
DNA 1: CAATCTGAATTCCGGTCTCCC
DNA 2: TGGTGGCTACGACGGGATT
B10: CGCAUCG (DNA:RNA)
RNA: B1 RNA with G25C, C26G, A27C, U28A, C29U, A30C
DNA 1: CAATCTGAATTCCGGTCTCCC
DNA 2: TGGTGGCTACGACGGGATT
B11: GCAUCUG (DNA:RNA)
RNA: B1 RNA with A30U
DNA 1: CAATCTGAATTCCGGTCTCCC
DNA 2: TGGTGGCTACGACGGGATT
B12: GCAUCAC (DNA:RNA)
RNA: B1 RNA with G31C
DNA 1: CAATCTGAATTCCGGTCTCCC
DNA 2: TGGTGGCTACGACGGGATT
B13: AGAGCGA (DNA:RNA)
RNA: B1 RNA with G25A, C26G, U28G, A30G, G31A
DNA 1: CAATCTGAATTCCGGTCTCCC
DNA 2: TGGTGGCTACGACGGGATT
B14: CCCUUUC (DNA:RNA)
RNA: B1 RNA with G25C, A27C, C29U, A30U, G31C
DNA 1: CAATCTGAATTCCGGTCTCCC
DNA 2: TGGTGGCTACGACGGGATT
B15: UACGGGG (DNA:RNA)
RNA: B1 RNA with G25U, C26A, A27C, U28G, C29G, A30G
DNA 1: CAATCTGAATTCCGGTCTCCC
DNA 2: TGGTGGCTACGACGGGATT
B16: CCGCCGG (DNA:RNA)
RNA: B1 RNA with G25C, A27G, U28C, A30G
DNA 1: CAATCTGAATTCCGGTCTCCC
DNA 2: TGGTGGCTACGACGGGATT
B17: AGGCCUA (DNA:RNA)
RNA: B1 RNA with G25A, C26G, A27G, U28C, A30U, G31A
DNA 1: CAATCTGAATTCCGGTCTCCC
DNA 2: TGGTGGCTACGACGGGATT
B18: AGAGUUC (DNA:RNA)
RNA: B1 RNA with G25A, C26G, U28G, C29U, A30U, G31C
DNA 1: CAATCTGAATTCCGGTCTCCC
DNA 2: TGGTGGCTACGACGGGATT
B19: GCGAGUG (DNA:RNA)
RNA: B1 RNA with A27G, U28A, C29G, A30U
DNA 1: CAATCTGAATTCCGGTCTCCC
DNA 2: TGGTGGCTACGACGGGATT
B20: GCAUCGU (DNA:RNA)
RNA: B1 RNA with A30G, G31U
DNA 1: CAATCTGAATTCCGGTCTCCC
DNA 2: TGGTGGCTACGACGGGATT
B21: AGCAUCG (DNA:RNA)
RNA: B1 RNA with G25A, C26G, A27C, U28A, C29U, A30C
DNA 1: CAATCTGAATTCCGGTCTCCC
DNA 2: TGGTGGCTACGACGGGATT
B22: GCAUCGA (DNA:RNA)
RNA: B1 RNA with A30G, G31A
DNA 1: CAATCTGAATTCCGGTCTCCC
DNA 2: TGGTGGCTACGACGGGATT
B23: AGCAUCC (DNA:RNA)
RNA: GGGAGACCGGAAUUCAGAUUGUCCAGCAUCCUUAAAUCCCGUCGUAGCCACCA
DNA 1: CAATCTGAATTCCGGTCTCCC
DNA 2: TGGTGGCTACGACGGGATT
B24: GCAUCCA (DNA:RNA)
RNA: B1 RNA with A30C, G31A
DNA 1: CAATCTGAATTCCGGTCTCCC
DNA 2: TGGTGGCTACGACGGGATT
B25: GCACCGU (DNA:RNA)
RNA: B1 RNA with U28C, A30G, G31U
DNA 1: CAATCTGAATTCCGGTCTCCC
DNA 2: TGGTGGCTACGACGGGATT
B26: AGCACCG (DNA:RNA)
RNA: B23 RNA with U29C, C31G
DNA 1: CAATCTGAATTCCGGTCTCCC
DNA 2: TGGTGGCTACGACGGGATT
B27: GCAUUGU (DNA:RNA)
RNA: B1 RNA with C29U, A30G, G31U
DNA 1: CAATCTGAATTCCGGTCTCCC
DNA 2: TGGTGGCTACGACGGGATT
B28: AUCCGCA (DNA:RNA)
RNA: B23 RNA with G26U, A28C, U29G, C31A
DNA 1: CAATCTGAATTCCGGTCTCCC
DNA 2: TGGTGGCTACGACGGGATT
B29: AGGAUGG (DNA:RNA)
RNA: B23 RNA with C27G, C30G, C31G
DNA 1: CAATCTGAATTCCGGTCTCCC
DNA 2: TGGTGGCTACGACGGGATT
B30: UCGUACU (DNA:RNA)
RNA: B1 RNA with G25U, A27G, C29A, A30C, G31U
DNA 1: CAATCTGAATTCCGGTCTCCC
DNA 2: TGGTGGCTACGACGGGATT
B31: GAGAUGU (DNA:RNA)
RNA: B23 RNA with A25G, G26A, C27G, C30G, C31U
DNA 1: CAATCTGAATTCCGGTCTCCC
DNA 2: TGGTGGCTACGACGGGATT
B32: GGGGGGA (DNA:RNA)
RNA: B23 RNA with A25G, C27G, A28G, U29G, C30G, C31A
DNA 1: CAATCTGAATTCCGGTCTCCC
DNA 2: TGGTGGCTACGACGGGATT
B33: GGAUGUU (DNA:RNA)
RNA: B1 RNA with C26G, C29G, A30U, G31U
DNA 1: CAATCTGAATTCCGGTCTCCC
DNA 2: TGGTGGCTACGACGGGATT
B34: GGGGAUG (DNA:RNA)
RNA: B1 RNA with C26G, A27G, U28G, C29A, A30U
DNA 1: CAATCTGAATTCCGGTCTCCC
DNA 2: TGGTGGCTACGACGGGATT
B35: CGGGAUG (DNA:RNA)
RNA: B23 RNA with A25C, C27G, A28G, U29A, C30U, C31G
DNA 1: CAATCTGAATTCCGGTCTCCC
DNA 2: TGGTGGCTACGACGGGATT
B36: GGGAUGU (DNA:RNA)
RNA: B23 RNA with A25G, C27G, C30G, C31U
DNA 1: CAATCTGAATTCCGGTCTCCC
DNA 2: TGGTGGCTACGACGGGATT

What follows are binders tested against T1, RBFOX1 RRM RbFoxmut (Fox-RRM*) (assay: EMSA; HiTS-Eq, 1 nM pool, 10 min; buffer printed only for the single-RNA assays: 10 mM Tris pH 7.5, 150 mM NaCl, 3.4 mM EDTA, 0.001% NP-40, 30 C). Details: tags: His6 N-terminal (pET28a); label: 5' 32P.
Method in brief: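 These values rest on relative association constants, computed from read-count changes of each RNA species versus the control reaction and normalised to the cognate motif. Reads came from free RNA recovered by 8% native PAGE after purified RbFox RRM (wild type or mutant) at increasing concentrations was equilibrated for 10 min in 50 µL with 1 nM of a 5′-radiolabelled pool with 7 randomized nucleotides and DNA-annealed flanks.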

| Binder | binding signal |
| --- | --- |
| B1 | 0.382 KA relative to UGCAUGU |
| B2 | 0.443 KA relative to UGCAUGU |
| B3 | 0.102 KA relative to UGCAUGU |
| B4 | 0.323 KA relative to UGCAUGU |
| B5 | 0.454 KA relative to UGCAUGU |
| B6 | 0.139 KA relative to UGCAUGU |
| B7 | 0.186 KA relative to UGCAUGU |
| B8 | 0.0721 KA relative to UGCAUGU |
| B9 | 0.351 KA relative to UGCAUGU |
| B10 | 0.625 KA relative to UGCAUGU |
| B11 | 0.264 KA relative to UGCAUGU |
| B12 | 0.293 KA relative to UGCAUGU |
| B13 | 0.0748 KA relative to UGCAUGU |
| B14 | 0.0564 KA relative to UGCAUGU |
| B15 | 0.0585 KA relative to UGCAUGU |
| B16 | 0.0808 KA relative to UGCAUGU |
| B17 | 0.0817 KA relative to UGCAUGU |
| B18 | 0.0781 KA relative to UGCAUGU |

| Binder | binding signal |
| --- | --- |
| B19 | 0.184 KA relative to UGCAUGU |
| B20 | 0.578 KA relative to UGCAUGU |
| B21 | 0.437 KA relative to UGCAUGU |
| B22 | 0.675 KA relative to UGCAUGU |
| B23 | 0.237 KA relative to UGCAUGU |
| B24 | 0.338 KA relative to UGCAUGU |
| B25 | 0.172 KA relative to UGCAUGU |
| B26 | 0.104 KA relative to UGCAUGU |
| B27 | 0.228 KA relative to UGCAUGU |
| B28 | 0.167 KA relative to UGCAUGU |
| B29 | 0.177 KA relative to UGCAUGU |
| B30 | 0.0912 KA relative to UGCAUGU |
| B31 | 0.15 KA relative to UGCAUGU |
| B32 | 0.082 KA relative to UGCAUGU |
| B33 | 0.213 KA relative to UGCAUGU |
| B34 | 0.612 KA relative to UGCAUGU |
| B35 | 0.296 KA relative to UGCAUGU |
| B36 | 0.373 KA relative to UGCAUGU |
